Experimental data: article PMC7862700, “An all-to-all approach to the identification of sequence-specific readers for epigenetic DNA modifications on cytosine”

How the values were obtained:
Assay in all cases: DAPPL (digital affinity profiling via proximity ligation, sequencing); 10 mM Tris-HCl pH 7.5, 50 mM NaCl, 1 mM DTT, 4% glycerol, room temperature, 30 min; GST-TFs on glutathione beads, 16-mer random dsDNA library, 0.1% formaldehyde crosslink after washing; high values mean tight binding
FEV = target: T1, FEV (Homo sapiens, UniProt Q99581 1-238); details: protein: recombinant; tags: N-terminal GST; dsDNA, one strand shown
T1 sequence: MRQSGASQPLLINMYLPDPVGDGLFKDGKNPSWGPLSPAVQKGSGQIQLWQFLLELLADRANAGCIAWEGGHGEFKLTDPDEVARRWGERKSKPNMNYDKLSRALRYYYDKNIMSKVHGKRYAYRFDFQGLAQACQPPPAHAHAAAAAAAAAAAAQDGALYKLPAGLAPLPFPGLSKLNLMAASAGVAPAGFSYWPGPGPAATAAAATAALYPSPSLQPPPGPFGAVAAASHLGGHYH
Outline: (§1)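 The binding signal reported is, for every hexamer, its read frequency for a factor over its read frequency for the tag-only sample. Reads came from pools of yeast-expressed, GST-fused human transcription factors on glutathione beads, barcoded with DNA and mixed with that sample, which were incubated with 200 nmole of a random double-stranded 16-mer DNA library in Tris/NaCl/DTT/glycerol buffer at room temperature for 30 min. After washing, the pools were crosslinked with 0.1% formaldehyde, proximity-ligated with BsaI/T4 ligase for 1 h at 37 °C, PCR-amplified and sequenced on an Illumina NextSeq500.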

ETV5 = ETV5 (Homo sapiens, UniProt P41161 1-510); details: protein: recombinant; tags: N-terminal GST; dsDNA, one strand shown
Outline: as §1

HSF1 = HSF1 (Homo sapiens, UniProt Q00613 1-529); details: protein: recombinant; tags: N-terminal GST; chain copies: 3; dsDNA, one strand shown
Outline: as §1

SPIC = target: T2, SPIC (Homo sapiens, UniProt Q8N5J4 1-248); details: protein: recombinant; tags: N-terminal GST; dsDNA, one strand shown
T2 sequence: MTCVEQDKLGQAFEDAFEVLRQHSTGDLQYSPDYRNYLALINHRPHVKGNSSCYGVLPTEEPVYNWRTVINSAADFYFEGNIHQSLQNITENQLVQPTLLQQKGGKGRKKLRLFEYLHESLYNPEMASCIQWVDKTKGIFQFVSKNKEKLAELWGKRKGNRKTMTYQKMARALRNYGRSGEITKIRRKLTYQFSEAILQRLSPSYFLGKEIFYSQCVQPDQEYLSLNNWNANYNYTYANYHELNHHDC
Outline: as §1

ELF4 = ELF4 (Homo sapiens, UniProt Q99607 1-663); details: protein: recombinant; tags: N-terminal GST; dsDNA, one strand shown
Outline: as §1

ELK4 = target: T3, ELK4 (Homo sapiens, UniProt P28324-2 1-405); details: protein: recombinant; tags: N-terminal GST; dsDNA, one strand shown
T3 sequence: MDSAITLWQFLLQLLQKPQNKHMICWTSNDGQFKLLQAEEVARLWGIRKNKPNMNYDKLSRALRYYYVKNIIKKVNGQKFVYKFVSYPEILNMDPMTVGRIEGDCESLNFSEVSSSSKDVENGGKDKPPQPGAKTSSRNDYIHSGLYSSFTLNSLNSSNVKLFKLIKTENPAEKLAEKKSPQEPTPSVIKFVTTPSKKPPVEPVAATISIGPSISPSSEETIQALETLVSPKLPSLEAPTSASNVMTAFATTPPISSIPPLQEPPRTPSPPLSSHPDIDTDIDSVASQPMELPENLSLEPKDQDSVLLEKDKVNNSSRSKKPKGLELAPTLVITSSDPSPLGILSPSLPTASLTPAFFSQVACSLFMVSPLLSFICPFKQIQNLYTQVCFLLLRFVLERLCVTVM
Outline: as §1

ELF3 = target: T4, ELF3 (Homo sapiens, UniProt P78545 1-371); details: protein: recombinant; tags: N-terminal GST; dsDNA, one strand shown
T4 sequence: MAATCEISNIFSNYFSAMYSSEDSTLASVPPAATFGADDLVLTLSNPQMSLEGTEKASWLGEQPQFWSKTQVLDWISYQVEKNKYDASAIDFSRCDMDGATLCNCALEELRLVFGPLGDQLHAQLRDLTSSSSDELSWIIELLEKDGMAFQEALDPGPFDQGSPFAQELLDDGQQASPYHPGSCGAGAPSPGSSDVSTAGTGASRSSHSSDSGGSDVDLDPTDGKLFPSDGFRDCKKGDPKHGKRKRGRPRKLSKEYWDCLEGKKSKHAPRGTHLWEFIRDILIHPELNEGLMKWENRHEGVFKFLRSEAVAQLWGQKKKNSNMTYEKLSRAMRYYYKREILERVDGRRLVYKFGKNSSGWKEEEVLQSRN
Outline: as §1

CRX = CRX (Homo sapiens, UniProt O43186 1-299); details: protein: recombinant; tags: N-terminal GST; dsDNA, one strand shown
Outline: as §1

ETV1 = ETV1 (Homo sapiens, UniProt P50549 1-477); details: protein: recombinant; tags: N-terminal GST; dsDNA, one strand shown
Outline: as §1

ERF = target: T5, ERF (Homo sapiens, UniProt P50548 1-548); details: protein: recombinant; tags: N-terminal GST; dsDNA, one strand shown
T5 sequence: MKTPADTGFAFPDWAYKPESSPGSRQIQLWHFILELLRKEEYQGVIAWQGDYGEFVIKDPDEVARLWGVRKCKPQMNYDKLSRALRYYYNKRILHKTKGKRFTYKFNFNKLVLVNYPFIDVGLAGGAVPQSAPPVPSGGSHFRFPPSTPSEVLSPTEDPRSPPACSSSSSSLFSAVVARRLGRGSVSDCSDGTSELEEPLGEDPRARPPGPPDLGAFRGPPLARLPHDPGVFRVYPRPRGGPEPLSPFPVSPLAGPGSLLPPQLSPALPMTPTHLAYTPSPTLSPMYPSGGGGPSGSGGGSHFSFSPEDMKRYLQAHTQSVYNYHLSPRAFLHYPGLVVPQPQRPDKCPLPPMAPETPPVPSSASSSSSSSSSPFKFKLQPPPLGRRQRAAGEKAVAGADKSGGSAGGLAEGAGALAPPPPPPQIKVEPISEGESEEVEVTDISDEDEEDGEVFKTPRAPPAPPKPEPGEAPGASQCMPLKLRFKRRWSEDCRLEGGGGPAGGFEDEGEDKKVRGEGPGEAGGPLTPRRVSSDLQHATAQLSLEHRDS
Outline: as §1

ETV3L = target: T6, ETV3L (Homo sapiens, UniProt Q6ZN32 1-361); details: protein: recombinant; tags: N-terminal GST; dsDNA, one strand shown
T6 sequence: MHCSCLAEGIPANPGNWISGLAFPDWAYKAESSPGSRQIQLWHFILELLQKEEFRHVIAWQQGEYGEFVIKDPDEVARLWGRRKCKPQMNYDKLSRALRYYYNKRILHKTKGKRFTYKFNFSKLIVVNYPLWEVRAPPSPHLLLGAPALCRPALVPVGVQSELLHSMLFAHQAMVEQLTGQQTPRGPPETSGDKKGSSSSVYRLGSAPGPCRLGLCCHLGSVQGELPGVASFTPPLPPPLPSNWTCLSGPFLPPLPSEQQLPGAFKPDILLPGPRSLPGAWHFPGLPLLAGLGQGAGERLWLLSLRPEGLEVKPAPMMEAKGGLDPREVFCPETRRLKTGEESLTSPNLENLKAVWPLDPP
Outline: as §1

ETS2 = target: T7, ETS2 (Homo sapiens, UniProt P15036 1-469); details: protein: recombinant; tags: N-terminal GST; dsDNA, one strand shown
T7 sequence: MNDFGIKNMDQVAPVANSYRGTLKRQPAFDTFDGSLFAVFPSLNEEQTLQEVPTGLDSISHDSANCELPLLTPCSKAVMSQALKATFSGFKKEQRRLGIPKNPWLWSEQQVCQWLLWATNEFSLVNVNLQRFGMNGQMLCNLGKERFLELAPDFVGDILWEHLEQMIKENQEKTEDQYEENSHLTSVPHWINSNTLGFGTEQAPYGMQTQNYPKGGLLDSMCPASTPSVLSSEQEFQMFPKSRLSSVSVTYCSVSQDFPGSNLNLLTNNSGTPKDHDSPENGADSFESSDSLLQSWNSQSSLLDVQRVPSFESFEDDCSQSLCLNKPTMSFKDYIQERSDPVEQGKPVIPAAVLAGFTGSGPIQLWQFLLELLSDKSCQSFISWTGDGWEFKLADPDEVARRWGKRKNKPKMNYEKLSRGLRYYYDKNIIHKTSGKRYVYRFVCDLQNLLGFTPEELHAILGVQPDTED
Outline: as §1

SPDEF = target: T8, SPDEF (Homo sapiens, UniProt O95238 1-335); details: protein: recombinant; tags: N-terminal GST; dsDNA, one strand shown
T8 sequence: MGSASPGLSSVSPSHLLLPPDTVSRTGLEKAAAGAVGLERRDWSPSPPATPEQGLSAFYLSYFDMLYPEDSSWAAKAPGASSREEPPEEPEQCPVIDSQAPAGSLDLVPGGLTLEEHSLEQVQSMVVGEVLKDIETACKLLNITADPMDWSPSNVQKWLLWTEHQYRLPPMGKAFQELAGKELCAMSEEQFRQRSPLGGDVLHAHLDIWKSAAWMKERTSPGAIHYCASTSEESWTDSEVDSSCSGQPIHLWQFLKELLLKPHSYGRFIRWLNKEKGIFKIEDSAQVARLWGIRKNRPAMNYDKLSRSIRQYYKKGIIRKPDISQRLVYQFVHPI
Outline: as §1

ETV7 = target: T9, ETV7 (Homo sapiens, UniProt Q9Y603 1-341); details: protein: recombinant; tags: N-terminal GST; dsDNA, one strand shown
T9 sequence: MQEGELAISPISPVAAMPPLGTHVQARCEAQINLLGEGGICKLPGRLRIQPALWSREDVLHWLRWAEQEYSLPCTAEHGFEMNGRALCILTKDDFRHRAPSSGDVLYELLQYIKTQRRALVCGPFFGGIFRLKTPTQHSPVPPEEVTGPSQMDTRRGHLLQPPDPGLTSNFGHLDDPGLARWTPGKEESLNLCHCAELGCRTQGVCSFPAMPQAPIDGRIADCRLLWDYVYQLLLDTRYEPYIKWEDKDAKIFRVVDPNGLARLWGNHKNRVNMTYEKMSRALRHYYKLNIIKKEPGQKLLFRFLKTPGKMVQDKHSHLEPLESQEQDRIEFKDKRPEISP
Outline: as §1

ELF5 = target: T10, ELF5 (Homo sapiens, UniProt Q9UKW6-2 1-255); details: protein: recombinant; tags: N-terminal GST; dsDNA, one strand shown
T10 sequence: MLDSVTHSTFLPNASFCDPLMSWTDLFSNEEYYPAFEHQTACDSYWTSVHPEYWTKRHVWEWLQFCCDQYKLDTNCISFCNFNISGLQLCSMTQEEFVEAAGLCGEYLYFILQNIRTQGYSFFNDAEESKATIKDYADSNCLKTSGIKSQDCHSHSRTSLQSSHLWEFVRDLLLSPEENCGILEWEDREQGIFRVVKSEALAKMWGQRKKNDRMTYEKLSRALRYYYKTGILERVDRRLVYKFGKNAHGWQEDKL
Outline: as §1

ETV3 = target: T11, ETV3 (Homo sapiens, UniProt P41162-2 1-143); details: protein: recombinant; tags: N-terminal GST; dsDNA, one strand shown
T11 sequence: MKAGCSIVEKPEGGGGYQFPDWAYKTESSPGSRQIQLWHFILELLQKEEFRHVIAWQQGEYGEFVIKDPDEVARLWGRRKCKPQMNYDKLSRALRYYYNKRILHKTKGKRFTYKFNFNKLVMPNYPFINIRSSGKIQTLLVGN
Outline: as §1

ETV6 = ETV6 (Homo sapiens, UniProt P41212 1-452); details: protein: recombinant; tags: N-terminal GST; dsDNA, one strand shown
Outline: as §1

ETV1, sequence (P50549 whole entry): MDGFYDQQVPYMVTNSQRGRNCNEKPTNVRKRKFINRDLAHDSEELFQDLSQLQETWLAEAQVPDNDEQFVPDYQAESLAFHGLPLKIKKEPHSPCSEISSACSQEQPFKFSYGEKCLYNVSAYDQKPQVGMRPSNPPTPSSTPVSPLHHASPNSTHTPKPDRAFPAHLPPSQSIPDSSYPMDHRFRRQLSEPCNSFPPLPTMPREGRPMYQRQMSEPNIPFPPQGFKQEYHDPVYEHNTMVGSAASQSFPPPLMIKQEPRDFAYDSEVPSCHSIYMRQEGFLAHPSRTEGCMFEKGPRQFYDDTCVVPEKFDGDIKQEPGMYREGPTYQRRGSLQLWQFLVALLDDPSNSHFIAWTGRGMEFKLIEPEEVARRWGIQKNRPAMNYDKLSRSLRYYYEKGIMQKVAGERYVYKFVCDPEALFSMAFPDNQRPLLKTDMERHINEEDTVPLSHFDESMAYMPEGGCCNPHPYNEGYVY
ETV5, sequence (P41161 whole entry): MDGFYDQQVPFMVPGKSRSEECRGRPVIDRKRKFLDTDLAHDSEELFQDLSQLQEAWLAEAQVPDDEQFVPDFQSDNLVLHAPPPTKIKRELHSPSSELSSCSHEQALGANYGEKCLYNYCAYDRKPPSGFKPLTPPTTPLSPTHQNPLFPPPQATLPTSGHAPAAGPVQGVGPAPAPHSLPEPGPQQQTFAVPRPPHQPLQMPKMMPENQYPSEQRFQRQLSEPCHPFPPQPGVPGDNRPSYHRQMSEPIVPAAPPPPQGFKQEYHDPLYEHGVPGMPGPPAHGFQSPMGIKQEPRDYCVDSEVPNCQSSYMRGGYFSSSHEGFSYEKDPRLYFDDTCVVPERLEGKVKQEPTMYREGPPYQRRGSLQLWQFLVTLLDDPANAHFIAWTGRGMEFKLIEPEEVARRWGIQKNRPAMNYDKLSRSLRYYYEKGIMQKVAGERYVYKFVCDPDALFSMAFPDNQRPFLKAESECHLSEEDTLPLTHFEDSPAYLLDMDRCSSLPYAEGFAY
ETV6, sequence (P41212 whole entry): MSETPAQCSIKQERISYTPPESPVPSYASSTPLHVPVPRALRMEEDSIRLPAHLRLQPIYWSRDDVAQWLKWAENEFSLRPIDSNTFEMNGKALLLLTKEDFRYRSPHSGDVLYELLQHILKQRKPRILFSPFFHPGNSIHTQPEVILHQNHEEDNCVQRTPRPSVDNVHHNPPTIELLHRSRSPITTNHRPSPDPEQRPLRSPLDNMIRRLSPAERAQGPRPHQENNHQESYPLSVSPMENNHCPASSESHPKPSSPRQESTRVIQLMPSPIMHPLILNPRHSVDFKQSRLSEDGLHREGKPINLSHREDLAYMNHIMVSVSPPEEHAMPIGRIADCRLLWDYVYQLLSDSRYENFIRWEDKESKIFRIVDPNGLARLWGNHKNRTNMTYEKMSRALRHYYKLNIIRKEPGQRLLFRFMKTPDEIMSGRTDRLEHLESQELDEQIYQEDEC
HSF1, sequence (Q00613 whole entry): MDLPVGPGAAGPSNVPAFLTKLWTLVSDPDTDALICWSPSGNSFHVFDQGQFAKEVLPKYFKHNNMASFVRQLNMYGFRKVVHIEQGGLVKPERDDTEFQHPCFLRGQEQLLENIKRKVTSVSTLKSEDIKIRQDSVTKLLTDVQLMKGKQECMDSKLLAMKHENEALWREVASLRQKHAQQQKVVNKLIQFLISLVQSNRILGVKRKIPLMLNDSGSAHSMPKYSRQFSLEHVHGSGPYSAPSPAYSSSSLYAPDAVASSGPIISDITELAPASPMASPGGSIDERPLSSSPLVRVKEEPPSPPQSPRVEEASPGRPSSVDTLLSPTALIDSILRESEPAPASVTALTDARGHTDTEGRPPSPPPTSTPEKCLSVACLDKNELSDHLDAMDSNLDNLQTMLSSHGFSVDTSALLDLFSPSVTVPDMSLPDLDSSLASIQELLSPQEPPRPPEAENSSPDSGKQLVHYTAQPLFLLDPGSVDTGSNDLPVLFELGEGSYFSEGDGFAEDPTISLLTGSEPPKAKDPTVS
ELF4, sequence (Q99607 whole entry): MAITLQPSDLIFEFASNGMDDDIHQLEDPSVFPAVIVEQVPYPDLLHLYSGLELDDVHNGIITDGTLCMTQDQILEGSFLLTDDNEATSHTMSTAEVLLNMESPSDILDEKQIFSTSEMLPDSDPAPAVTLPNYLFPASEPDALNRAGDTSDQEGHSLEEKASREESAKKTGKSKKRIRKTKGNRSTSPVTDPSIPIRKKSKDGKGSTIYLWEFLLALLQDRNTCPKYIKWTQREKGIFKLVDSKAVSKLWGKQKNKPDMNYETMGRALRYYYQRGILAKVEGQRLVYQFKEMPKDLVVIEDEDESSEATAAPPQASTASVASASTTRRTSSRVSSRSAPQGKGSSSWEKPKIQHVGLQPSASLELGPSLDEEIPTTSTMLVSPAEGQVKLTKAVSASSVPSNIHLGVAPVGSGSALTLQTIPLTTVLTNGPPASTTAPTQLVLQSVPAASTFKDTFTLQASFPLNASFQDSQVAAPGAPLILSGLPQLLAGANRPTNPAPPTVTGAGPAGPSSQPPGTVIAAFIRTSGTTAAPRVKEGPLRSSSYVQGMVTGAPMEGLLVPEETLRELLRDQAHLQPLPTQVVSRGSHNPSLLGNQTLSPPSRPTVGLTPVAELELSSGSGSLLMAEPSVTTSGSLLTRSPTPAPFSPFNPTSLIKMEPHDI
CRX, sequence (O43186 whole entry): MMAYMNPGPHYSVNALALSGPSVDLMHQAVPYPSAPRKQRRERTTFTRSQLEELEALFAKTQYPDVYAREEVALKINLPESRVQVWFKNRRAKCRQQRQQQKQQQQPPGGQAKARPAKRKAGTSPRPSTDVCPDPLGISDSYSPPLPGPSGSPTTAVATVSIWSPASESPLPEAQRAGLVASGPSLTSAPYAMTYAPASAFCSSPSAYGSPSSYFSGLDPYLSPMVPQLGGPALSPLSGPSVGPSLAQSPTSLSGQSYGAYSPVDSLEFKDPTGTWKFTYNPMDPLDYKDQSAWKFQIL

CATGAT
binding signal (FEV): 1.06 fold enrichment (6-mer frequency, TF over GST control) | binding signal (ETV5): 1.08 fold enrichment (6-mer frequency, TF over GST control) | binding signal (HSF1): 1.1 fold enrichment (6-mer frequency, TF over GST control) | binding signal (SPIC): 1.14 fold enrichment (6-mer frequency, TF over GST control) | binding signal (ELF4): 1.17 fold enrichment (6-mer frequency, TF over GST control) | binding signal (ELK4): 1.13 fold enrichment (6-mer frequency, TF over GST control) | binding signal (ELF3): 1.08 fold enrichment (6-mer frequency, TF over GST control) | binding signal (CRX): 1.17 fold enrichment (6-mer frequency, TF over GST control) | binding signal (ETV1): 1.07 fold enrichment (6-mer frequency, TF over GST control) | binding signal (ERF): 1 fold enrichment (6-mer frequency, TF over GST control) | binding signal (ETV3L): 1.13 fold enrichment (6-mer frequency, TF over GST control) | binding signal (ETS2): 1.07 fold enrichment (6-mer frequency, TF over GST control) | binding signal (SPDEF): 1.01 fold enrichment (6-mer frequency, TF over GST control) | binding signal (ETV7): 1.02 fold enrichment (6-mer frequency, TF over GST control) | binding signal (ELF5): 1.1 fold enrichment (6-mer frequency, TF over GST control) | binding signal (ETV3): 1.09 fold enrichment (6-mer frequency, TF over GST control) | binding signal (ETV6): 1.09 fold enrichment (6-mer frequency, TF over GST control)

CCTCGT
binding signal (FEV): 1.18 fold enrichment (6-mer frequency, TF over GST control) | binding signal (ETV5): 1.19 fold enrichment (6-mer frequency, TF over GST control) | binding signal (HSF1): 1.08 fold enrichment (6-mer frequency, TF over GST control) | binding signal (SPIC): 1.25 fold enrichment (6-mer frequency, TF over GST control) | binding signal (ELF4): 1.25 fold enrichment (6-mer frequency, TF over GST control) | binding signal (ELK4): 1.29 fold enrichment (6-mer frequency, TF over GST control) | binding signal (ELF3): 1.24 fold enrichment (6-mer frequency, TF over GST control) | binding signal (ETV1): 1.39 fold enrichment (6-mer frequency, TF over GST control) | binding signal (ERF): 1.23 fold enrichment (6-mer frequency, TF over GST control) | binding signal (ETV3L): 1.2 fold enrichment (6-mer frequency, TF over GST control) | binding signal (ETS2): 1.25 fold enrichment (6-mer frequency, TF over GST control) | binding signal (SPDEF): 1.19 fold enrichment (6-mer frequency, TF over GST control) | binding signal (ETV7): 1.17 fold enrichment (6-mer frequency, TF over GST control) | binding signal (ELF5): 1.4 fold enrichment (6-mer frequency, TF over GST control) | binding signal (ETV3): 1.27 fold enrichment (6-mer frequency, TF over GST control) | binding signal (ETV6): 1.23 fold enrichment (6-mer frequency, TF over GST control)
